The panel holds about 79,000 compounds, 15% with a hit somewhere; the sample as a whole holds those more often. Rule as the data show it: active = growth inhibition above about 70%; inactive = the rest.
Columns and labels:
[1] = NCI Yeast Anticancer Drug Screen. Data for the rad50 strain (AID 155);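 also: 0% = growth of vehicle-only cultures of the same strain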; details: S. cerevisiae rad50 strain growth inhibition; at 50.0 µM; active compounds read high
In short: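 Growth of the mutant yeast was measured after compound exposure and referenced to vehicle-treated cultures.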

[2] = NCI Yeast Anticancer Drug Screen. Data for the mec2-1 strain (AID 157); details: S. cerevisiae mec2-1 strain, at 50.0 µM, active compounds read high
In short: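 mec2-1 yeast strain, carrying an alteration in DNA damage repair or cell cycle control, was exposed to compounds; growth inhibition was measured relative to vehicle-treated controls.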

[3] = NCI Yeast Anticancer Drug Screen. Data for the sgs1 mgt1 strain (AID 161);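 also: 0% = growth of cultures given vehicle only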; details: S. cerevisiae sgs1 mgt1 strain, at 50.0 µM, active compounds read high
In short: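 Percent growth inhibition was derived by comparing compound-exposed mutant yeast with vehicle-exposed cultures. The strain carries alterations in DNA damage repair.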

[4] = NCI Yeast Anticancer Drug Screen. Data for the cln2 rad14 strain (AID 165);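 also: 0% = growth equal to vehicle treated cultures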; details: S. cerevisiae cln2 rad14 strain, at 50.0 µM, active compounds read high
In short: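 Yeast carrying cln2 and rad14 alterations (cell cycle control and DNA damage repair) were exposed to compounds. Growth inhibition was measured against vehicle-treated controls.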

[5] = NCI Yeast Anticancer Drug Screen. Data for the bub3 strain (AID 167); details: S. cerevisiae bub3 mutant strain, at 50.0 µM, active compounds read high
In short: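 Whole-cell yeast assay. The mutant strain was incubated with compounds, and growth inhibition was determined by comparison with vehicle-treated cells.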

[6] = NCI Yeast Anticancer Drug Screen. Data for the mlh1 rad18 strain (AID 175); details: S. cerevisiae mlh1 rad18 strain growth inhibition; at 50.0 µM; active compounds read high
In short: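 Growth inhibition of the yeast strain was measured after compound exposure and expressed relative to vehicle-treated controls. The strain carries defined defects in DNA damage repair.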

Measured: growth inhibition

COC(=O)CCC(=O)c1ccc2c(c1)CC1(C2)Cc2ccc(C(=O)CCC(=O)OC)cc2C1
inactive: [1] -1.45% | [2] -30.6% | [3] -22.4% | [4] 5.35% | [5] -20.1% | [6] 2.9%

CC(NCCNC(C)c1ccccc1)c1ccccc1 (stereo unspecified)
inactive: [1] 6.65% | [2] -22.3% | [3] -1.25% | [4] -35.1% | [5] 1.85% | [6] 8.45%

CCOC(=O)c1c(C)nc(C)c(C(=O)OCC)c1-c1ccnc2ccccc12
inactive: [1] 0.9% | [2] -15.9% | [3] 17.4% | [4] -13% | [5] -3.95% | [6] 5.1%

COC(=O)CCC(CCc1ccccc1)(C(C)=O)C(C)=O
inactive: [1] -2.4% | [2] -13.1% | [3] -16.5% | [4] -4.05% | [5] 19.3% | [6] 7.7%

COc1ccc(C2CC(c3ccccc3)=Nc3ccccc3S2)cc1OC (stereo unspecified)
inactive: [1] 0.25% | [2] -26.3% | [3] 11.7% | [4] 4.15% | [5] 2.4% | [6] 3.75%

CCOCCOC(=O)/C=C/c1ccccc1
inactive: [1] 17.6% | [2] -9.6% | [3] -4.35% | [4] -46.8% | [5] 8.15% | [6] -3.15%

O=C1c2ccccc2C(=O)c2c1cccc2S(=O)(=O)Nc1ccccc1
inactive: [1] -1.45% | [2] 8.85% | [3] 11.2% | [4] -30.1% | [5] 20.1% | [6] -3.6%

O=C(NCCCl)NCC1CCCO1 (stereo unspecified)
inactive: [1] -9.35% | [2] -1.25% | [3] -13.8% | [4] -48.9% | [5] -4.75% | [6] 0.15%

O=C(CCN1C(=O)c2ccccc2C1=O)NCS(=O)(=O)O
inactive: [1] -11.8% | [2] -4.7% | [3] -11.1% | [4] -47.5% | [5] 16.2% | [6] -17.5%

COc1cc2c(cc1OC)C(=O)Cc1ccc3c(c1CN(C)CC2)OCO3
inactive: [1] -19.9% | [2] -42.7% | [3] -21.7% | [4] 2.7% | [5] -40.5% | [6] -17.9%

COc1ccc2c(=O)c(O)c(-c3ccc(OC)c(OC)c3)oc2c1
inactive: [1] 12.7% | [2] 5.35% | [3] -18.6% | [4] -9.1% | [5] -1.25% | [6] 18.4%

O=C(Cl)c1ccc2c(c1)C(=O)OC2=O
inactive: [1] 22.5% | [2] -8.9% | [3] -11.2% | [4] 5.4% | [5] 9.55% | [6] -10.4%

CCN(CC)C(=O)c1ccccc1C
inactive: [1] 17.2% | [2] -2.65% | [3] -9.7% | [4] 6.7% | [5] -3.85% | [6] 0.45%

CCON=C(c1ccc(Cl)cc1)c1ccc(Cl)cc1
inactive: [1] 2.45% | [2] -21.6% | [3] 12.7% | [4] 16.8% | [5] 26.1% | [6] 1.4%

COc1ccc(/C=N/SC(c2ccccc2)(c2ccccc2)c2ccccc2)cc1
inactive: [1] 28.6% | [2] 6% | [3] 13.2% | [4] 13.4% | [5] 0.2% | [6] -4.4%

COc1ccc(C2(O)c3ccccc3C(=O)c3ccc(OC)cc32)cc1 (stereo unspecified)
inactive: [1] -3.15% | [2] -10.6% | [3] 4.15% | [4] 14.8% | [5] -11.1% | [6] -10.5%

CC(C)NCC(=O)CCCBr
inactive: [1] -5.15% | [2] 0.85% | [3] -3.8% | [4] -23.1% | [5] 5.45% | [6] 10.8%

N#CCCN(CCC#N)C(Cc1cn(CCC#N)cn1)C(=O)O (stereo unspecified)
inactive: [1] -8.5% | [2] 6.35% | [3] 4.95% | [4] -13.2% | [5] 5.35% | [6] 10.8%

c1ccc2sc(SCSc3nc4ccccc4s3)nc2c1
inactive: [1] 2.65% | [2] -31.9% | [3] -18.1% | [4] -13.7% | [5] -1.05% | [6] -30.9%

CC(O)(c1ccc(OCCC[N+](C)(C)C)cc1)C(C)(O)c1ccc(OCCC[N+](C)(C)C)cc1 (stereo unspecified)
inactive: [1] -25.5% | [2] -17.1% | [3] -39% | [4] 12.9% | [5] -16.9% | [6] -27.6%

COc1ccc2oc(C(=O)O)cc2c1
inactive: [1] -4.55% | [2] -3.65% | [3] -9.05% | [4] -25% | [5] -6.6% | [6] 0.6%
